From PubChem BioAssay come the findings set out here.

The assay in a line: viability loss with induced miR-34 in A549 – imaging, A549 dox-inducible miR-34, nuclei and caspase counts, primary screen (AID 1347080). Further: test concentration not given here. The settings on record: A549 miR-34 inducible, Hoechst nuclei count, 48 h; measured here: total cells with miR-34 induction; stronger effect = lower value.
`CC(C)(CO)C(O)C(=O)NCCC(=O)O` (centres undefined) came in with a cell count of 8190.
In the case of `CC12CCC3c4ccc(OC(=O)c5ccccc5)cc4CCC3C1CCC2O` (centres undefined), the cell count stood at 9690.
Then `Nc1ncnc2c1c(I)cn2[C@@H]1O[C@H](CO)[C@H](O)C1O` (some centres undefined), with 1250; and `c1ccc2c3c([nH]c2c1)[C@H]1C2CCC([C@@H]4CCCN[C@H]24)N1CC3` (some centres undefined), with 7540.
With `CO[C@H]1C[C@H](O[C@H]2[C@H](C)[C@@H](OC3O[C@H](C)C[C@H](N(C)C)[C@H]3OC(C)=O)[C@@H](C)C[C@]3(CO3)C(=O)[C@H](C)[C@@H](OC(C)=O)[C@@H](C)[C@@H](C)OC(=O)[C@@H]2C)O[C@@H](C)[C@@H]1OC(C)=O` (some centres undefined) the figure was 11900.
Then `CC(=O)OCC(=O)[C@@]1(O)CC[C@H]2[C@@H]3CCC4=CC(=O)CC[C@]4(C)C3(F)C(=O)C[C@@]21C` (some centres undefined), with 6080; and `CN(C)c1ccc(O)c2c1CC1CC3[C@@H](N(C)C)C(=O)C(C(N)=O)=C(O)[C@]3(O)C(=O)C1=C2O` (some centres undefined), with 3880.
With `CCC(C)[C@H]1O[C@]2(CC[C@@H]1C)C[C@@H]1C[C@@H](C/C=C(\C)[C@@H](OC3C[C@H](OC)C(O[C@H]4C[C@H](OC)[C@@H](O)[C@H](C)O4)[C@H](C)O3)[C@@H](C)/C=C/C=C3\CO[C@@H]4[C@H](O)C(C)=C[C@@H](C(=O)O1)[C@]34O)O2` (some centres undefined), the cell count is 4770.
Then `CCC(C)N1CCC2(CC1)N=c1c(c3c4c5c(C)c(O)c3c(O)c1=NC(=O)/C(C)=C/C=C/[C@H](C)[C@H](O)[C@@H](C)[C@@H](O)[C@@H](C)[C@H](OC(C)=O)[C@H](C)[C@@H](OC)/C=C/O[C@@](C)(O5)C4=O)N2` (some centres undefined), with 8510.
